High-throughput results from PubChem.
Spn MK inh = inhibitors of Streptococcus pneumoniae mevalonate kinase; 0.48% of 65,000 active; inhibition, % at 10 µM; purified MK, PK/LDH-coupled NADH absorbance 340 nm;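 active = ranked among the strongest by inhibition in the single 10 µM screen, a fixed top-ranked set picked for dose follow-up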
NADH enzymes = blocks coupling enzymes of NAD/NADH assays; IC50, µM (series often up to 10 µM), without a hit: at the top dose inhibition; coupled PK/LDH NADH assays, four targets; 0.02% of 65,000 active; AID 774;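 active = single-dose screening hits from any of four coupled enzyme assays that gave an IC50 when retested across doses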;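 also: the DPM-DC format reads NADH fluorescence rather than 340 nm absorbance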
Autofluor 339 = intrinsic fluorescence of library compounds, ex339/em460 – biochemical, MLSMR library, data from DPM-DC assay, artefact control, profiling panel; fluorescence fold increase at 10 µM; 5.5% of 65,000 active; compound autofluorescence, ex339/em460 nm, NADH buffer; active compounds read high; 1 = no-compound wells, NADH background; AID 709;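 active = at 10 µM, mean starting fluorescence two-fold or more over control wells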;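 also: signal is the first read of a kinetic run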
A340 absorber = compounds absorbing at 340 nm. compound absorbance at 340 nm, fold over control. fold change at 10 µM. 65,000 tested, under 10 active. AID 708;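 active = at 10 µM dose, initial 340 nm absorbance at least 2 fold that of control wells; inactive = change under 2 fold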;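 also: initial absorbance extrapolated from kinetic A340 decline of NADH oxidation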
Spn PMK inh = S. pneumoniae PMK inhibition; purified PMK, PK/LDH-coupled NADH absorbance 340 nm; inhibition, % at 10 µM; 0.49% of 65,000 active;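 active = top-ranked compounds by inhibition in the single 10 µM screen, taking a fixed number of the strongest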;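 also: 0% = full reaction with DMSO carrier and 100% = background rate without enzyme reaction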
DPM-DC inhibit = inhibitors of Streptococcus pneumoniae diphosphomevalonate decarboxylase. purified DPM-DC, PK/LDH coupled NADH fluorescence. calls only at 10 µM. 0.49% of 65,000 active;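 active = the 320 compounds with the highest percent inhibition in the single-dose primary screen, excluding strongly autofluorescent ones, cut at about 32% in these data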;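 also: kinetic rate of NADH fluorescence loss reporting ADP formed by the decarboxylase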
Starred values were filed as active, the others as inactive; i = inactive; nt = not tested or not shown; + = active, no number. Sampled rows, rich in hits. Any-hit rate of the full collection: about 6.5%.

SMILES	Spn MK inh	NADH enzymes	Autofluor 339	A340 absorber	Spn PMK inh	DPM-DC inhibit
O=C(O)CN1CCNCC1	7	6%	1	1	9	i
COc1cc(C(Nc2ccc3c(c2)OCO3)C(=O)NC2CCCCC2)cc(OC)c1OC (stereo not drawn)	0	3%	1.1	1	19	i
Cc1ccc2cccc(SCC(=O)N3CCOCC3)c2n1	6	5%	2.5*	0.99	11	nt
CC(C)n1nnnc1SCC(=O)Nc1ccccc1N1CCOCC1	2	5%	1	1	+	i
CCCCNC(=O)CCSc1nc2nc(C)cc(C)n2n1	2	4%	1.1	1	11	i
CCc1cc(=O)oc2c(CN3CCN(C)CC3)c(O)c(Cl)cc12	0	1%	2.5*	1	3	nt
Cc1cc(-n2c(C)cc(C(=O)CSc3ccc4c(c3)OCCO4)c2C)no1	0	4%	1.1	1	12	i
CCN(CC)C(=O)CN1C(=O)C2(OCC(C)(c3ccccc3)CO2)c2ccccc21 (stereo not drawn)	13	7%	1.2	1	9	i
COC(=O)c1[nH]c2cc(OC)c(OC)cc2c1NC(=O)CN1CCN(Cc2ccccc2)CC1	3	9%	3.7*	1.1	15	nt
COc1ccc(C)cc1NC(=O)CSc1nnc(-c2ccc(OC)c(OC)c2)n1N	3	1%	1	1	0	i
O=C(O)[C@@H](c1ccccc1)N1Cc2ccccc2C1=O	72*	27%	1.1	1.1	7	i
Cc1cc(OCc2nn[nH]n2)c2c(C)c(Cc3ccccc3)c(=O)oc2c1	7	10%	3.9*	1.1	12	nt
COc1ccc(-c2nc3nc(C)cc(C)n3n2)cc1	5	5%	3.7*	1	5	nt
COc1ccc2c(c1)C(=O)N(c1ccccc1OC)C(=O)C2(C)C	0	4%	1.1	1	12	i
O=C(C1CCCN(Cc2cccnc2)C1)N1CCCCC1 (stereo not drawn)	45*	17%	1.1	1	5	i
C=CCn1c(SCC(=O)Nc2cc(C)nn2-c2ccccc2)nnc1C1CCCCC1	2	7%	1.1	1.1	20	i
CCc1ccc(-c2cn3nc(C)c(C)nc3n2)cc1	8	4%	2.3*	1.1	0	nt
O=C(O)c1cccn2c(=O)c3ccccc3nc12	13	54µM*	1.4	1.1	11	+
COc1ccc(C2C(C#N)=C(SC)NC3=C2C(=O)CC(C)(C)C3)cc1 (stereo not drawn)	4	4%	1.1	1.1	3	i
N#Cc1cc2c(=O)n3ccccc3nc2n(Cc2cccnc2)c1=N	0	0%	1.3	1.1	0	i
Cc1nc2c(C(=O)N3CCCCC3)cnn2c(C)c1Cc1ccccc1F	0	5%	3.2*	1	3	i
COC(=O)c1cc2c(=O)n3ccccc3nc2n(C)c1=N	1	5%	3.8*	1	8	nt
CCC(C)Sc1nnc(Cc2cc(=O)[nH]c(=O)[nH]2)n1-c1ccc(F)cc1 (stereo not drawn)	6	4%	1.1	1.1	7	i
COc1cc2cc3c(N)c(C(=O)NCc4ccco4)sc3nc2cc1OC	9	13%	1.2	1.1	20	i
O=c1c(O)c(-c2cccs2)oc2ccccc12	8	4%	3.7*	1.2	0	nt
SMILES	Spn MK inh	NADH enzymes	Autofluor 339	A340 absorber	Spn PMK inh	DPM-DC inhibit
CCOC(=O)N1CCN(S(=O)(=O)c2ccc(C(=O)Nc3nc4c(s3)CC(C)CC4)cc2)CC1 (stereo not drawn)	13	14%	4.6*	1.1	15	nt
COc1ccc(-c2nnc(-c3cccnc3)o2)cc1OC	6	4%	1.6	1.1	0	i
CCOCCCNC(=O)c1cc2c(-c3ccc(Cl)cc3)nn(C)c2s1	8	8%	2.1*	1.1	7	nt
COc1cc(CN2CCN(c3cccc(Cl)c3)CC2)cc(OC)c1OC	3	2%	1	1	3	i
COc1ccc(-c2cc(C(=O)NCCN3CCOCC3)c3ccccc3n2)cc1	0	6%	4.9*	1.1	11	nt
COc1ccc(C(O)Cn2c(=N)n(CCCN(C)C)c3ccccc32)cc1 (stereo not drawn)	0	8%	0.99	1	8	+
O=C(NC1CCCCCCC1)C1CCN(S(=O)(=O)N2CCC3(CC2)OCCO3)CC1	1	6%	1.1	0.99	16	i
CCOc1cc(C2C(C(=O)N3CCCCC3)=C(C)NC3=C2C(=O)CCC3)cc(Br)c1O (stereo not drawn)	13	16%	2.5*	1.2	9	i
COCCNC(=O)c1c(N)n(-c2cccc(C)c2)c2nc3ccccc3nc12	11	9%	3.9*	1	7	nt
CC1Cn2c(nnc2-c2ccccc2O)S1 (stereo not drawn)	0	0%	1.1	1	0	i
O=C(NCc1ccco1)Oc1ccccc1	13	4%	1.1	1	0	i
COc1ccc(-c2cc3nc4n(c(=O)c3s2)CCC4)cc1	6	4%	3*	1	9	nt
CC(C)C(=O)Nc1nnc(-c2ccccc2)o1	17	12%	1.1	1.1	13	i
Cc1cc(N2CCOCC2)nc2ccc(NC(=O)C3CCC(C)CC3)cc12 (stereo not drawn)	1	1%	2.3*	1	3	nt
Cc1ccc2nc3c(c(N)c2c1)CCN3c1ccccc1	1	2%	3.7*	1.1	3	nt
COc1ccc(OC)c(CN2CCN(c3ccccc3OC)CC2)c1	51*	24%	0.96	1.1	13	i
CCCC(=O)Nc1cccc(NC(=O)CN2CCN(c3ccccc3OC)CC2)c1	4	3%	1	1	27*	i
Cc1cc2cc(CNC(=O)c3ccc(Br)o3)ccc2n1C	2	5%	1.1	1.1	11	i
CON(C)c1nc(OCCNC(=O)COc2ccc(Cl)cc2C)nc(N(C)C)n1	0	0%	1.1	1	0	i
Cc1cc(N)n(-c2nc(-c3cccnc3)nc3ccccc23)n1	11	6%	1.1	1.1	0	i
O=c1cccc(-c2ccccc2)[nH]1	11	6%	1.1	1.1	5	i
COc1ccc(C)cc1NC(=O)CCC(=O)Nc1ccc2nc(N3CCN(C)CC3)cc(C)c2c1	8	15%	2.5*	1	8	i
Cc1noc(NS(=O)(=O)c2ccc(NC(=O)CSc3n[nH]c(-c4ccccc4)n3)cc2)c1C	13	5%	1	1	0	i
CCCn1c(CCC(=O)O)ccc1-c1ccc(OC)cc1	10	8%	3.5*	1	6	nt
N#Cc1cc2c(=O)n3ccccc3nc2n(CCCN2CCOCC2)c1=O	10	12%	3.9*	1	14	nt
CC(NC(=O)Nc1ccc(O)cc1)(C(F)(F)F)C(F)(F)F	0	1%	1.1	1	4	i
